From PubChem
Pf gametocyte = late stage P. falciparum gametocyte viability inhibitors, primary screen, ATP luminescence, HTS | P. falciparum stage V gametocytes, 24 h | actives 0.065% (n = 150,000) | inhibition, % at 10.9 µM;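 active = inhibition above the mean plus 3 SD of compounds within the control limits, set per campaign, cut at about 38% in these data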;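 note: 0% = DMSO wells and 100% = medium only without gametocytes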
S1P3 antag = S1P3 receptor antagonists, primary screen, cell-based; Sphingosine 1-phosphate receptor 3 (Homo sapiens), Q99500; AID 485, 2006; inhibition, % at 4.98 µM; CHO S1P3 NFAT-BLA reporter, FRET fluorescence, antagonist mode; actives 0.27% (n = 170,000);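 active = inhibition above the plate cutoff, the mean inhibition of test wells on that plate plus 3 SD, cut at about 28% in these data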;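 note: cells challenged with S1P at its EC80 of 0.8 µM; blue over green emission ratio from cleaved BLA substrate after 4 h stimulation; 0% = S1P-stimulated wells and 100% = unstimulated DMSO-only wells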
Target sequence (Q99500 whole entry, looked up): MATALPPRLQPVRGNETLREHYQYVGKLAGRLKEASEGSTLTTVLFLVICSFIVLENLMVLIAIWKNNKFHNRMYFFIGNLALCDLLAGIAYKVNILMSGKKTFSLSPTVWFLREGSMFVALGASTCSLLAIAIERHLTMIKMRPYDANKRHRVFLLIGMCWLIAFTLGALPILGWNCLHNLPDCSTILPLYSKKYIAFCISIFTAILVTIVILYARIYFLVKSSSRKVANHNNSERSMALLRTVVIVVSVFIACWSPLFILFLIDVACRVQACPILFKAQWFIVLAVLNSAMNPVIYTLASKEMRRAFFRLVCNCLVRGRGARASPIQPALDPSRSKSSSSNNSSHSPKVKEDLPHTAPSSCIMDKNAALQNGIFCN
Hsp70 act = Hsp70 transcriptional activators, primary screen, cell-based, HeLa, Hsp70 promoter luciferase, luminescence, 10 µM; actives 0.04% (n = 200,000); HeLa Hsp70 promoter luciferase reporter; scaled: vehicle 0, proteasome-inhibitor control 100%; activation, % at 10 µM; AID 1203, 2008;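 active = activation above the mean across all tested compounds plus 3 SD, cutoff set per campaign, cut at about 5.5% in these data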;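 note: 100% = MG132 at 30 µM as the positive control and 0% = DMSO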
S1P4 agonist = S1P4 receptor agonists, primary screen, cell-based | Sphingosine 1-phosphate receptor 4 (Homo sapiens), O95977 | S1P4-expressing cell line, agonist reporter assay | activation, % at 4.98 µM | actives 0.35% (n = 220,000) | AID 1509, 2009; in the data active = activation above about 11%;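 note: 0% = DMSO vehicle and 100% = reference agonist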
S1P4 antag = S1P4 receptor antagonists, primary screen, cell-based. S1P4-expressing cells, antagonist mode, reporter read-out. inhibition, % at 4.98 µM. actives 0.26% (n = 220,000). AID 1510, 2009; in the data active = inhibition above about 29%;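 note: 0% = wells stimulated with agonist and 100% = vehicle wells without agonist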
S1P4 ag conf = S1P4 receptor agonists, retest, confirmation, cell-based, high throughput; shares compounds with S1P4 agonist; S1P4 agonist cell-based reporter assay; activation, % at 4.98 µM; actives 7% (n = 740); AID 1523, 2009; in the data active = activation above about 12%;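 note: 0% = vehicle and 100% = full reference agonist response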
S1P1 ag = S1P1 receptor agonists, human, counter-screen for S1P4 agonist project, cell-based. S1P1 agonist cell-based assay, activation. shares compounds with S1P4 agonist. activation, % at 4.98 µM. actives 4% (n = 740); in the data active = activation above about 21%;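 note: 0% = vehicle wells and 100% = reference agonist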
Numbers without * were called inactive; . = no result given. Compounds with a hit are over-represented: about 0.83% of the library has one in this group of screens.

SMILES | Pf gametocyte | S1P3 antag | Hsp70 act | S1P4 agonist | S1P4 antag | S1P4 ag conf | S1P1 ag
C=CCNC(=O)C(=O)N/N=C/c1ccco1 | -18 | -14 | 0 | 3 | -1 | . | .
CCOc1ccc(S(=O)(=O)NCc2ccncc2)cc1 | 0 | . | 0 | -2 | -5 | . | .
Cc1noc(C)c1S(=O)(=O)Nc1ccc(C(=O)N2CCC(C)CC2)cc1 | . | -8 | 0 | -1 | 4 | . | .
O=S(=O)(NC1CCCCC1Nc1ccccc1)c1ccccc1 (configuration not stated) | 10 | -3 | 0 | 16* | -12 | -2 | 3
COc1ccc(-c2cc(C(F)(F)F)n3ncc(C(=O)N4CCCCC4c4cccnc4)c3n2)cc1 (configuration not stated) | 1 | -8 | 0 | 1 | -16 | . | .
N=c1oc2cc(O)ccc2cc1C(=O)Nc1nc2ccccc2s1 | -10 | -103 | 0 | 92* | -76 | 80* | 129*
C/C(=N\NC(=O)C(C)n1nc(C)c([N+](=O)[O-])c1C)c1ccccc1O (configuration not stated) | . | 0 | 0 | 103* | -13 | -1 | 10
Cc1cc(C)c(C)c(S(=O)(=O)N2CCN(C(=O)c3ccco3)CC2)c1C | 3 | . | . | . | . | . | .
O=C(Cn1c2c(c(-c3ccccc3Cl)cc1=O)CCC2)NCCCN1CCOCC1 | 1 | 5 | . | 1 | -9 | . | .
Cc1ccccc1CN(c1ccc(C(=O)N/N=C/c2ccc(OCC(N)=O)cc2)cc1)S(C)(=O)=O | -11 | -8 | 0 | 0 | 1 | . | .
CCCC(C)NC(=O)Cc1ccc(Br)cc1 (configuration not stated) | -36 | 3 | 0 | 1 | -14 | . | .
O=C(CSc1nnc(NC(=O)Cc2ccccc2)s1)NCc1ccco1 | -8 | -11 | 0 | 17* | 3 | -3 | -3
CN(C)S(=O)(=O)c1ccc(N=Cc2c(C(F)(F)F)[nH]n(C)c2=O)cc1 | 3 | 4 | 0 | 2 | 3 | . | .
Cc1cc(C)c2sc(NNC(=O)C3COc4ccccc4O3)nc2c1 (configuration not stated) | . | -15 | 0 | 21* | -4 | -2 | 5
Cc1nccc2[nH]c(=O)c(C(=O)NC(C)CCc3ccccc3)cc12 (configuration not stated) | . | 0 | 0 | 24* | -7 | -3 | -4
CC(/C=N/NC(=O)c1cc(-c2ccc(C)o2)[nH]n1)=C\c1ccccc1 | 24 | -9 | 0 | 17* | -10 | -2 | 1
Cc1ccc(CNC(=O)COC(=O)c2ccc(S(=O)(=O)N(C)C)cc2)cc1 | -23 | -5 | 0 | 0 | -4 | . | .
O=C(/C=C/c1ccc(F)cc1)N1CCN(c2ccccn2)CC1 | 4 | -6 | 0 | 16* | -32 | -1 | -5
CN1C(=O)C(=O)/C(=C(/O)c2ccccc2)C1c1ccc([N+](=O)[O-])cc1 (configuration not stated) | -4 | . | . | . | . | . | .
CC(C)(C)OC(=O)C[C@H]1C/C=C\C[C@@H](CC(=O)N(CCO)Cc2ccccc2)C(=O)N[C@H](Cc2c[nH]c3ccccc23)COC1=O | 7 | . | . | . | . | . | .
CC(C)Cc1ccc(C(C)NC(=O)c2ccc(=O)[nH]c2)cc1 (configuration not stated) | -1 | 8 | 0 | 1 | 18 | . | .
Cc1ccc(Cn2nc(C)c(NC(=O)c3cc(-c4ccc5c(c4)OCO5)on3)c2C)cc1 | -17 | 27 | 0 | 19* | 4 | -2 | 0
O=C(/C=C/c1ccco1)Nc1ccccc1N1CCOCC1 | . | -13 | 0 | 20* | -23 | -1 | -4
Cc1oc2cc(OC(=O)c3ccco3)ccc2c(=O)c1-c1nc2ccccc2n1C | -2 | -10 | 0 | 12* | -13 | -2 | -3
CCC(=O)OCCNc1cc(Sc2nc3ccccc3s2)c2nonc2c1[N+](=O)[O-] | . | . | 0 | 3 | 9 | . | .
SMILES | Pf gametocyte | S1P3 antag | Hsp70 act | S1P4 agonist | S1P4 antag | S1P4 ag conf | S1P1 ag
CCC(C)NCCC(=O)Nc1ccc(Cl)c(S(=O)(=O)Nc2ccc(Cl)cc2)c1 (configuration not stated) | 4 | -14 | 0 | 19* | -2 | -3 | -7
O=C(C[C@@H]1C/C=C\C[C@@H](Cc2ccc(F)cc2)C(=O)OCCNC1=O)N[C@H](CO)Cc1ccccc1 | -20 | . | . | . | . | . | .
CCC(C)/C(C)=N/NC(=O)CSc1nc2ccccc2[nH]1 (configuration not stated) | 4 | 1 | 0 | 0 | 4 | . | .
Cn1c(-c2c(N)n(CCc3ccccc3)c3nc4ccccc4nc23)nc2ccccc21 | . | . | 0 | -3 | 17 | . | .
Nc1nnc(SCC(=O)OCC(=O)Nc2ccc(Br)cc2)s1 | 9 | -21 | 0 | 62* | -11 | -2 | -5
Cc1ccc(OCCOc2ccc(Cl)cc2Cl)c([N+](=O)[O-])n1 | 3 | -2 | 0 | 102* | -34 | 80* | 2
C=CCN1C(=O)C(CC(=O)NCC)SC1=Nc1ccccc1OC (configuration not stated) | -7 | . | . | . | . | . | .
Cc1ccccc1N=C(NO)c1nonc1N | -12 | 0 | 0 | 3 | 7 | . | .
O=C(Cc1ccccc1[N+](=O)[O-])N1CCN(c2ccc(F)cc2)CC1 | . | 18 | 0 | 74* | -7 | -2 | -8
COc1ccc(C(=O)NCC(=O)OCC(=O)Nc2c(C)n(C)n(-c3ccccc3)c2=O)cc1 | 12 | . | 1 | 104* | -7 | -2 | -7
Cc1cc(C(=O)NCc2cccnc2)no1 | 32 | 13 | 0 | 11* | -9 | -1 | -6
CC1COC(=O)C(NNc2ccc(Cl)c(Cl)c2)=N1 (configuration not stated) | 24 | 3 | 0 | 3 | 0 | . | .
COc1cc(CNCCO)cc(Cl)c1OCc1ccccc1Cl | -12 | -3 | 0 | 11* | 11 | 5 | -10
COc1cccc(CNCCO)c1OCc1ccccc1Cl | . | -8 | 0 | 0 | 0 | . | .
Cc1cc(C)cc(NC(=S)N(CCN(C)C)Cc2cccs2)c1 | -4 | 4 | 0 | 0 | -6 | . | .
O=C(N/N=C/c1cc([N+](=O)[O-])ccc1O)c1cc(-c2ccccc2)nc2ccccc12 | 0 | -14 | 0 | 1 | -9 | . | .
C[C@]12CCC3c4ccc(OCC(=O)O)cc4CCC3C1CCC2=O (some centres not stated) | . | -2 | . | -1 | 6 | . | .
COc1ccc(OC)c(S(=O)(=O)NC(N)=NCCc2ccccc2OC)c1 | . | -21 | 0 | 23* | 2 | -1 | -5
COc1ccc(CCN2C(=O)CC(NCc3ccc4c(c3)OCO4)C2=O)cc1OC (configuration not stated) | . | -8 | 0 | 19* | -2 | -3 | 0
CCN(CC)CCN1C(=O)C(O)=C(C(=O)c2cc3cccc(OC)c3o2)C1c1cccs1 (configuration not stated) | . | -8 | . | 2 | -6 | . | .
CC(C)(C)CC(C)(C)c1ccc(O)c(CN2CCN(CCC#N)CC2)c1 | -4 | . | 0 | 1 | -5 | . | .
